Results on 87 molecules are retold here after PubChem BioAssay AID504582 (Broad Institute, 2011).

Structures are written as SMILES. In all, about 340,000 compounds went through this assay and about 2,300 (0.68%) were called active. Rule as the data show it: active = growth rescue above about 28% (passing the limit was not always enough); inconclusive = no clear call, values can overlap the other calls. For the sample, actives were picked, then their nearest neighbours and some compounds at random.

This test can be described thus: rescue of yeast from PfHsp40 toxicity, primary screen, S. cerevisiae, ATP luminescence (AID 504582).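 Also: yeast W303a lacking pdr1 and pdr3 grown in galactose medium; growth measured after three days at 30 °C.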 The conditions noted are these: S. cerevisiae expressing PfHsp40, growth rescue, at 12.5 µM, hits give high values.
As for `O=C(Nc1cccc([N+](=O)[O-])c1)Nn1cnnc1`, the growth rescue is 0.084% (inactive).

As for `CCCc1nc(SCC(=O)Nc2ccc(S(=O)(=O)N(C)C)cc2)c2ccccc2n1`, the growth rescue was 56.5% (active).

For the molecule `O=[N+]([O-])/C=C1\CCCCCN1`, the growth rescue is 0.302% (inactive).

Turning to `O=C(NCCC1=CCCCC1)c1ccc(Cl)c([N+](=O)[O-])c1`, the growth rescue is 34.2% (active).

As to `CC(=NCc1ccco1)c1c(C(F)(F)F)[nH]n(-c2nc3ccccc3s2)c1=O`, the growth rescue was -0.486% (inactive).

For `O=C(CSc1ccccn1)N1CCN(S(=O)(=O)c2ccc(Cl)cc2)CC1`, the growth rescue is -0.63% (inactive).

In the case of `Oc1ccc(-c2nnc(Nc3ccccc3)c3ccccc23)cc1`, the growth rescue is -0.3% (inactive).

As for `CCOC(=O)Nc1ccc2c(c1)N(C(=O)CCCl)c1ccccc1[S@]2=O`, the growth rescue is 1.15% (inactive).

Take `COc1ccc(NC(=O)COC(=O)c2ccncc2)c(OC)c1`: the growth rescue is -0.471% (inactive).

`O=C(NC1=CC(=O)c2ccccc2C1=O)c1ccccc1`: the growth rescue was 300% (active).

As to `COc1cccc(-n2c(SCC(=O)c3c[nH]c4ccccc34)nc3ccccc3c2=O)c1`, the growth rescue was -1.82% (inactive).

With `Cc1ccccc1OCC(=O)Nc1ccc(N2CCN(C(=O)C(C)C)CC2)c(Cl)c1`, the growth rescue is 48.8% (active).

`CCOc1ccc(-c2nc(N)ncc2-c2ccccc2OC)c(O)c1`: the growth rescue was 1.96% (inactive).

For `Cn1c(=O)n(C)c2cc(CNc3ccc(N4CCOCC4)c(C(=O)O)c3)ccc21`, the growth rescue is -0.489% (inactive).

Turning to `COc1cccc(NC(=S)N(Cc2ccc(C)cc2)Cc2ccccn2)c1`, the growth rescue was 1.55% (inactive).

For the molecule `CCCCn1c(SCC(=O)N2CCOCC2)nc2c1c(=O)n(C)c(=O)n2C`, the growth rescue was -0.611% (inactive).

For `COc1cc(/C=N/O)cc(Br)c1OS(=O)(=O)c1ccc(C)cc1`, the growth rescue is -0.295% (inactive).

`CC(C)c1ccc(Nc2nnc(SCC(=O)c3nnc(-c4ccccc4)o3)s2)cc1`: the growth rescue is 200% (active).

Consider `Cc1ccc(-n2c(C)nnc2SCC(=O)NC2CC2)cc1`, for which the growth rescue is 0.655% (inactive).

Regarding `CC(=O)Nc1nc(N(C)C)nc(N(C)C)n1`, the growth rescue was 1.85% (inactive).

With `COc1cc(OC)nc(N/N=C(\c2ccccc2)c2ccncc2)n1`, the growth rescue is 0.409% (inactive).

`COc1cccc(CNC(=O)CCC2CCCN(C(=O)c3cc(C)[nH]n3)C2)c1` (configuration not stated): the growth rescue is 1.27% (inactive).

Take `O=C(CN1C(=O)C2C3C=CC(C3)C2C1=O)Nc1nc(-c2ccccn2)cs1` (configuration not stated): the growth rescue is -0.446% (inactive).

Consider `COc1ccc(/C=C(\C#N)c2c[nH]c3ccccc23)cc1`, for which the growth rescue was 509% (active).

`CCCC1CCC(=NNC(=S)NCCc2ccccc2)CC1` (configuration not stated): the growth rescue was 1.29% (inactive).

For `Cn1ccc(=Nc2ccc(NC(=O)c3ccc(N=c4ccn(C)c5ccc([N+](=O)[O-])cc45)cc3)cc2)cc1`, the growth rescue is 236% (active).

For `CC(=O)c1ccc(NC(=O)c2ccc(-n3cncn3)c([N+](=O)[O-])c2)cc1`, the growth rescue was 0.873% (inactive).

In the case of `Cc1ccccc1NC(=O)C1CCCN(C(=O)NCc2ccccc2)C1` (configuration not stated), the growth rescue is -1.16% (inactive).

Turning to `CCOC(=O)c1csc(CCNC(=O)c2oc3c(Cl)cc(C)cc3c2C)n1`, the growth rescue is -0.607% (inactive).

Turning to `Nc1cc(N)nc(SCC(=O)Nc2cccc(S(=O)(=O)N3CCCCC3)c2)n1`, the growth rescue is 0.009% (inactive).

In the case of `O=C(Nc1sc2c(c1C(=O)O)CCC2)c1ccccc1F`, the growth rescue is 0.175% (inactive).

With `C=CCN1CC(C)/C(=N\O)CC1C` (configuration not stated), the growth rescue was -0.962% (inactive).

For `O=C(N/N=C\c1ccc(Br)cc1)c1ccc(Cn2cccn2)o1`, the growth rescue was 0.111% (inactive).

With `CN1CCN(C(=O)N2c3ccccc3CCc3ccccc32)CC1`, the growth rescue is -1.45% (inactive).

Take `Oc1c(C(c2ccccn2)N2CCOCC2)ccc2cccnc12` (configuration not stated): the growth rescue is 457% (active).

With `O=S(=O)(NC1CC2CCC1C2)c1ccc(Cl)cc1` (configuration not stated), the growth rescue is 74.5% (active).

Regarding `COc1cc(C(=O)OCC(=O)NC23CC4CC(CC(C4)C2)C3)cc(OC)c1OC`, the growth rescue is 0.746% (inactive).

For `CCCCNc1c(-c2ccc(OC)c(Sc3ccc(OC)cc3)c2)nc2ccc(Cl)cn12`, the growth rescue was 19.1% (inactive).

With `Cc1cc(NC(=O)CSc2nc(=O)cc(N)n2-c2ccc(F)cc2)no1`, the growth rescue is -0.428% (inactive).

Regarding `O=C(CCc1ccccc1)NNC(=O)COc1ccc(Cl)cc1`, the growth rescue is -0.417% (inactive).

`CSc1ccc(CNCCN2CCOCC2)cc1`: the growth rescue was -0.373% (inactive).

Turning to `CCC(=O)Nc1sc(C(=O)Nc2ccccc2)c(C)c1C(=O)OC`, the growth rescue is 4.36% (inactive).

For `COc1ccc(C(=O)N(C)CC(O)c2ccccc2)cc1OC1CCN(C(C)=O)CC1` (configuration not stated), the growth rescue was 2.54% (inactive).

For the molecule `COc1ccc2c(c1)CCc1c(C(=O)N3CCCC3)noc1-2`, the growth rescue was 0.772% (inactive).

With `Cc1cc(C)n(CC(O)COc2ccc(C(C)(C)C)cc2)n1` (configuration not stated), the growth rescue was 0.193% (inactive).

Turning to `COc1ccccc1C(=O)NCC(=O)OCC(=O)Nc1nnc(-c2ccccc2)o1`, the growth rescue was -1.88% (inactive).

`CCCNC(=O)CCc1c(C)nc2c(c(C)nn2-c2ccc(C)cc2)c1C`: the growth rescue was 1.12% (inactive).

Regarding `COc1ccccc1C(=O)Nc1ccc(OCc2nnc3c4ccccc4c(C)nn23)cc1`, the growth rescue is 1.5% (inactive).

Take `CCCCCCCCn1c2c(c(=N)c3c1CCC3)CCCC2`: the growth rescue was -1.32% (inactive).

As for `COc1ccc(C(=O)COC(=O)COc2ccc(C)c(C)c2)cc1`, the growth rescue was 0.0365% (inactive).

As for `O=C(CSc1nc(C2CC2)nc2ccccc12)Nc1ccc2c(c1)OCCO2`, the growth rescue is 0.157% (inactive).

On to `O=C(CSC1CC(=O)N(CCc2ccccc2)C1=O)Nc1ccc(Cl)cc1` (configuration not stated), for which the growth rescue was 0.11% (inactive).

As for `CC(=O)Nc1ccccc1NC(=O)c1cc(C)cc(C)c1`, the growth rescue was 51.5% (active).

For `Cn1cccc1C(C#N)c1ccccc1C#N` (configuration not stated), the growth rescue was -0.257% (inactive).

For the molecule `CCCC(C)C(=O)OCC(=O)Nc1c(Br)cc(C)cc1Br` (configuration not stated), the growth rescue was 1.14% (inactive).

With `Cc1ccccc1NCC(=O)N/N=C\c1ccc([N+](=O)[O-])s1`, the growth rescue is 406% (active).

On to `Cc1cc(NC(=O)CSCc2nc(-c3cccc(Cl)c3)oc2C)no1`, for which the growth rescue was -0.561% (inactive).

`Cc1ccc(C(=O)N2CC(=O)Nc3ccc(F)cc3C2c2ccc(F)cc2)cc1` (configuration not stated): the growth rescue was 1.27% (inactive).

Consider `CCn1c(/C=C/Nc2ccccc2)[n+](CC)c2ccc(C(=O)OCC(F)(F)F)cc21`, for which the growth rescue is -1.14% (inactive).

As for `CCOC(=O)c1ccc(N2C(=O)CC(N3CC(C)OC(C)C3)C2=O)cc1` (configuration not stated), the growth rescue was -0.556% (inactive).

In the case of `CCc1ccc(NC(=O)c2ccc(Cn3cc([N+](=O)[O-])cn3)cc2)cc1`, the growth rescue is -0.255% (inactive).

Regarding `COc1ccc(NC(=O)N2CCCC(c3nc(-c4ccc(F)cc4)no3)C2)cc1` (configuration not stated), the growth rescue is 0.883% (inactive).

With `Cc1ccc(C)c(C(=O)N2CCC(n3nccc3NC(=O)C3CC3)CC2)c1`, the growth rescue was -0.915% (inactive).

Regarding `Clc1ccccc1-c1cc(COc2ccc3ccccc3c2)no1`, the growth rescue is -0.819% (inactive).

As for `Cn1c(CC2Sc3ccccc3NC2=O)nnc1SCC(=O)c1ccc(Cl)cc1` (configuration not stated), the growth rescue was -0.256% (inactive).

As to `COCCCNS(=O)(=O)c1cccc(S(=O)(=O)c2cccc(S(=O)(=O)NCCCOC)c2)c1`, the growth rescue was -1.18% (inactive).

Consider `CCOc1ccc(-c2ccc(SCC(=O)N3CCOCC3)nn2)cc1`, for which the growth rescue was -0.865% (inactive).

For the molecule `CN1c2ccc([N+](=O)[O-])cc2C(C)(C)C12C=Cc1cc(C(=O)O)ccc1O2` (configuration not stated), the growth rescue was 200% (active).

In the case of `CC[C@]1(O)C[C@@H]2CN(CCc3c([nH]c4ccccc34)[C@@](C(=O)OC)(c3cc4c(cc3OC)N(C)[C@H]3[C@@](O)(C(=O)OC)[C@H](OC(C)=O)[C@]5(CC)C=CCN6CC[C@]43[C@@H]65)C2)C1`, the growth rescue was -2.2% (inactive).

On to `S=c1c2[nH]cnc2ncn1CCSc1ncnc2nc[nH]c12`, for which the growth rescue was -2.56% (inactive).

Consider `COc1cccc(NC(=O)C2CCCN2C(=O)OCc2ccccc2)c1` (configuration not stated), for which the growth rescue was 0.607% (inactive).

Regarding `Cc1ccccc1CSCCNC(=O)c1ccc(Cl)c(S(=O)(=O)N2CCOCC2)c1`, the growth rescue was 1.98% (inactive).

Turning to `Cc1cccc(NC(=O)c2ccc(S(=O)(=O)N(C)c3ccccc3)cc2)n1`, the growth rescue was -1.12% (inactive).

Consider `O=C(Nc1nnc(-c2ccc(Cl)cc2)o1)c1ccccc1Br`, for which the growth rescue is 92.7% (active).

On to `O=C1C2(Cl)C3(Cl)C4(Cl)C(Cl)(Cl)C5(Cl)C3(Cl)C1(Cl)C5(Cl)C24Cl` (configuration not stated), for which the growth rescue was 78.8% (active).

As to `O=C1NC2(CCCCCC2)C(=O)N1CCS(=O)(=O)Oc1ccccc1`, the growth rescue is 0.283% (inactive).

Consider `COC(=O)c1cccc([N+](=O)[O-])c1CS(=O)(=O)c1ccc(C)cc1`, for which the growth rescue was -1.34% (inactive).

Take `COc1cccc2c(=O)n(CC(=O)N3CCCCCC3)ccc12`: the growth rescue is -0.593% (inactive).

For `CSc1nccc(NC(=O)c2ccc(C(C)(C)C)cc2)n1`, the growth rescue was 733% (active).

For the molecule `O=C(NCCCN1CCOCC1)c1cc(-c2cccc(O)c2)on1`, the growth rescue is 44.1% (active).

In the case of `CC/C(=N\NC(=O)c1ccccc1Cl)c1ccc(Br)s1`, the growth rescue is -0.619% (inactive).

For `CC(=O)c1cc(NC(=O)c2ccccc2)c(=O)oc1/C=C/N(C)C`, the growth rescue is 1.15% (inactive).

Take `O=C(Cc1ccc(Br)cc1)NCCc1ccccc1`: the growth rescue is 1.3% (inactive).

For the molecule `Cc1cccnc1NC(=O)Cn1c(=O)oc2ccccc21`, the growth rescue was 0.888% (inactive).

In the case of `Cc1c(C(=O)NCCN2C(=O)S/C(=C\c3cccs3)C2=O)cccc1[N+](=O)[O-]`, the growth rescue is 0.66% (inactive).

On to `COc1ccc(N2CCN(C(=O)CCNC(=O)c3ccc(Br)cc3)CC2)cc1`, for which the growth rescue is 156% (active).

For the molecule `O=C(CSc1ccc(-c2ccccn2)nn1)Nc1ccccc1`, the growth rescue was 379% (active).
